Values joined by “and” are separate entries in the source; they are usually repeats but may differ in a detail not shown here. Equal values may be shown once. Records with an inconclusive call do not appear. Entries that show only a call come without a potency. Active and inactive are the calls of the source. Unless noted, the call rests on the fitted dose curve.
How the values were obtained:
[1] = Nuclear factor erythroid 2-related factor 2/antioxidant responsive element (Nrf2/ARE) small molecule agonists: luciferase reporter gene qHTS assay in human keratinocytes (AID 1919969); further: nearly all actives have a fitted effect of over 35% in size; further: potency means the concentration at half of the fitted maximal effect
[2] = molecular target: Gonadotropin-releasing hormone receptor (Homo sapiens) (UniProt P30968); experiment: Human gonadotropin-releasing hormone receptor (GnRHR) small molecule agonists, calcium flux assay in GnRHR-HEK293 cells (AID 1920063); further: nearly all actives have a fitted effect of over 35% in size; further: potency means the concentration at half of the fitted maximal effect
In short: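 Agonist mode: compounds at 15 concentrations, in triplicate, went onto calcium dye-loaded GnRHR-HEK293 cells. Intracellular calcium was then followed as 480/540 nm fluorescence at 1 s intervals over 3 min.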

[3] = molecular target: KiSS-1 receptor (Homo sapiens) (UniProt Q969F8); experiment: Human kisspeptin (KISS1R) small molecule agonists, calcium flux assay in KISS1R-HEK293 cells (AID 1920064; active means well fitted activation curve with a large enough effect in the repeat runs; further: potency means the concentration at half of the fitted maximal effect)
In short: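 Agonist mode: intracellular calcium rise tracked at 1 s intervals over 3 min (480/540 nm) immediately after compound addition to dye-loaded KISS1R-HEK293 stable cells. Each compound tested at 15 concentrations in triplicate.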

[4] = G protein-coupled receptor (GPCR) small molecule agonists, calcium flux assay: HEK293 wild type cell line counter screen (AID 1920065); further: potency means the concentration at half of the fitted maximal effect
In short: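 Calcium flux counter screen: compound added in agonist mode at 15 concentrations in triplicate to dye-loaded parental HEK293 cells. Fluorescence (480/540) read kinetically for 3 min; ATP served as positive control.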

[5] = p53 small molecule agonists, cell-based qHTS assay with rat liver microsomes: qHTS cell viability counter screen (AID 1963580); further: nearly all actives have a fitted effect of over 45% in size
In short: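 Luminescent ATP readout (CellTiter-Glo, 30 min at room temperature) reports viability of p53RE-bla HCT-116 cells after 16 h at 37 C with test compounds under metabolic activation by rat liver microsomes and NADPH at 0.5 mg/mL final each.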

[6] = p53 small molecule agonists, cell-based qHTS assay: qHTS cell viability counter screen (AID 1963581); further: nearly all actives have a fitted effect of over 45% in size; further: potency means the concentration at half of the fitted maximal effect
In short: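 Counter screen read by CellTiter-Glo luminescence (ATP content, 30 min at room temperature), run in the same wells as the beta-lactamase reporter read. HCT-116 p53RE-bla cells saw compounds for 16 h at 37 C.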

[7] = molecular target: 5-hydroxytryptamine receptor 2A (Homo sapiens) (UniProt P28223); experiment: 5-hydroxytryptamine receptor 2A (HTR2A) small molecule agonists, cell-based qHTS assay (AID 1963587); further: nearly all actives have a fitted effect of over 30% in size; further: potency means the concentration at half of the fitted maximal effect
In short: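 HTR2A-CHO cells, plated 18 h at 37 C/5% CO2, dye-loaded 1 h at 37 C; compounds in DMSO added by pin tool (agonist mode). Intracellular calcium flux read as kinetic fluorescence on FDSS over 2 min at 1 s intervals.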

[8] = molecular target: Muscarinic acetylcholine receptor M1 (Homo sapiens) (UniProt P11229); experiment: Cholinergic receptor muscarinic 1 (CHRM1) small molecule antagonists, cell-based qHTS assay (AID 1963588); further: nearly all actives have a fitted effect of over 40% in size; further: potency means the concentration at half of the fitted maximal effect
In short: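 Compounds were tested at 15 concentrations in three independent runs. Dye-loaded CHRM1-CHO cells were exposed 5 min at room temperature before stimulation by acetylcholine added at 50nM. Intracellular calcium was read kinetically on FDSS for 3 min.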

[9] = molecular target: Muscarinic acetylcholine receptor M1 (Homo sapiens) (UniProt P11229); experiment: Cholinergic receptor muscarinic 1 (CHRM1) small molecule agonists, cell-based qHTS assay (AID 1963589); further: nearly all actives have a fitted effect of over 35% in size; further: potency means the concentration at half of the fitted maximal effect
In short: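 Agonist-mode calcium-flux screen: compounds at 15 concentrations, three independent runs, were pin-transferred onto dye-loaded human CHRM1-CHO cells. Fluorescence was then recorded kinetically every second over minutes.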

[10] = cAMP Responsive Elements (CRE) small molecule antagonists, cell-based qHTS assay (AID 1963591; active means well fitted inhibition curve with a large enough effect in the signal ratio in the repeat runs, not every such curve was filed as active; the % refers to the signal ratio)
In short: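 Antagonist mode: compounds are added alongside the adenylyl cyclase activator NKH477 (0.25 uM final) to CRE-bla HEK293T cells for 3 h. LiveBLAzer FRET substrate, 2 h at room temperature, reports bla expression.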

[11] = molecular target: D(2) dopamine receptor (Homo sapiens) (UniProt P14416); experiment: Dopamine D2 receptor (DRD2) small molecule agonists, cell-based qHTS assay (AID 1963594); further: nearly all actives have a fitted effect of over 35% in size
In short: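 HEK293 cells stably expressing DRD2 were cultured 24 h at 37 C, then given Ro20-1724 (0.1 mM final) and compounds for 10 min at room temperature. NKH477 (200nM) was then added for 30 min. cAMP was read by HTRF.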

[12] = p53 small molecule agonists, cell-based qHTS assay with human liver microsomes (AID 1963577)
In short: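 Compounds act here after metabolic activation: human liver microsomes and NADPH, both at 0.5 mg/mL final, were co-added to p53RE-bla cells. Incubation ran 16 h at 37 C, followed by LiveBLAzer detection.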

[13] = p53 small molecule agonists, cell-based qHTS assay with rat liver microsomes (AID 1963578)
In short: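 Read-out is beta-lactamase reporter fluorescence (LiveBLAzer, 2 h, room temperature, dark) in p53RE-bla cells treated 16 h at 37 C with compound, rat liver microsomes and NADPH, both 0.5 mg/mL final.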

[14] = p53 small molecule agonists, cell-based qHTS assay (AID 1963582; active means well fitted activation curve with a large enough effect in the signal ratio in the repeat runs, not every such curve was filed as active; the % refers to the signal ratio)
In short: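 Read-out is beta-lactamase FRET fluorescence after 2 h at room temperature with LiveBLAzer B/G substrate. p53 response element-bla cells were treated 16 h at 37 C with compounds in DMSO, added 5 h after seeding.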

[15] = molecular target: 5-hydroxytryptamine receptor 2A (Homo sapiens) (UniProt P28223); experiment: 5-hydroxytryptamine receptor 2A (HTR2A) small molecule antagonists, cell-based qHTS assay (AID 1963586); further: nearly all actives have a fitted effect of over 45% in size
In short: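 CHO cells stably expressing human HTR2A were plated for 18 h at 37 C, then loaded with calcium dye for 1 h. Compounds were preincubated 5 min at room temperature before DOI (4 nM solution) was added. Kinetic fluorescence was read for 3 min.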

[16] = cAMP Responsive Elements (CRE) small molecule agonists, cell-based qHTS assay (AID 1963590)
In short: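 Agonist mode: compound added to CRE-bla HEK 293T cells (2,000/well, 18 h after plating) for 3 h at 37 C/5% CO2. Reporter activity detected via FRET beta-lactamase substrate, 2 h room-temperature loading.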

[17] = molecular target: Beta-2 adrenergic receptor (Homo sapiens) (UniProt P07550); experiment: Adrenergic beta2 receptor (ADRB2) small molecule antagonists, cell-based qHTS assay (AID 1963592); further: series mostly up to about 92 µM; nearly all actives have a fitted effect of over 50% in size
In short: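 Assay format: CHO-ADRB2 cells, 18-20hr seeding at 37C/5% CO2, then compound plus 1nM isoproterenol agonist mix for 0.5hr RT. Homogeneous time-resolved fluorescence cAMP detection after 1hr, expressed as 665/615 nm ratio.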

[18] = molecular target: Beta-2 adrenergic receptor (Homo sapiens) (UniProt P07550); experiment: Adrenergic beta2 receptor (ADRB2) small molecule agonists, cell-based qHTS assay (AID 1963593);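 further: CHO cells stably overexpressing human ADRB2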
In short: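 CHO cells stably over-expressing ADRB2 were plated overnight at 37C, then dosed with compounds plus a stimulation mix containing 100uM IBMX and 25uM Ro-20-1724 for 0.5hr at room temperature. cAMP was measured by HTRF competition, 1hr.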

[19] = molecular target: D(2) dopamine receptor (Homo sapiens) (UniProt P14416); experiment: Dopamine D2 receptor (DRD2) small molecule antagonists, cell-based qHTS assay (AID 1963595; active means well fitted inhibition curve with a large enough effect in the signal ratio in the repeat runs, with a control signal flat; the % refers to the signal ratio; further: potency means the concentration at half of the fitted maximal effect)
In short: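 Antagonism was scored as restored cAMP in HEK293-DRD2 cells. These cells were stimulated with 200 nM NKH477 and 12 nM quinpirole for 30 min at room temperature, in the presence of 0.1 mM Ro20-1724.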

[20] = p53 small molecule agonists, cell-based qHTS assay with human liver microsomes: qHTS cell viability counter screen (AID 1963579); further: nearly all actives have a fitted effect of over 45% in size; further: potency means the concentration at half of the fitted maximal effect
In short: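 Cells carrying the p53 response-element beta-lactamase reporter are treated for 16 h at 37 C with test compounds in the presence of human liver microsomes and NADPH (both 0.5 mg/mL final); ATP-based CellTiter-Glo luminescence then reports viability.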

KiSS-1 receptor (Homo sapiens), sequence (Q969F8 whole entry, looked up): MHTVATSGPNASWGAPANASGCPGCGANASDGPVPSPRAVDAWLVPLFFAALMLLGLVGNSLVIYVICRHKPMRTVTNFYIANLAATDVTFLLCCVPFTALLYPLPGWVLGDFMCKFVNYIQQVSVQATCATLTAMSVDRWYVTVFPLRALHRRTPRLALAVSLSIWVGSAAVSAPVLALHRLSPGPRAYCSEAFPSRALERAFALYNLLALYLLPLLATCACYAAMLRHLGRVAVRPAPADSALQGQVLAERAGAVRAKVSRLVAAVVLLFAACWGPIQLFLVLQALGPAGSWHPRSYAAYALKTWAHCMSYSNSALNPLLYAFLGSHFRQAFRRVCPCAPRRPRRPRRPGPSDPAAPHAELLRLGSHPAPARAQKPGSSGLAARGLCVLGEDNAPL
5-hydroxytryptamine receptor 2A (Homo sapiens), sequence (P28223 whole entry, looked up): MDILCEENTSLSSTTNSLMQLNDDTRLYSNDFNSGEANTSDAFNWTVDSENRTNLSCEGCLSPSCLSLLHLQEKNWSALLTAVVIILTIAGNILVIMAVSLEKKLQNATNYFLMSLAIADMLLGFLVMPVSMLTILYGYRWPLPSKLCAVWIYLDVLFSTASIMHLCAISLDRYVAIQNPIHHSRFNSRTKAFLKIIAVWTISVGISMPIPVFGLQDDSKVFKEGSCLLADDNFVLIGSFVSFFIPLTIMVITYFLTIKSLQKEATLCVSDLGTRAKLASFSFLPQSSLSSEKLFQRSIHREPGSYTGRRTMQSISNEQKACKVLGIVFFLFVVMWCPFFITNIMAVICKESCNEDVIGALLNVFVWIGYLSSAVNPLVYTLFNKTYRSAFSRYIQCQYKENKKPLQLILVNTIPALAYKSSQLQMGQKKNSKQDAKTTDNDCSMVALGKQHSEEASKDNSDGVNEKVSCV
Beta-2 adrenergic receptor (Homo sapiens), sequence (P07550 whole entry, looked up): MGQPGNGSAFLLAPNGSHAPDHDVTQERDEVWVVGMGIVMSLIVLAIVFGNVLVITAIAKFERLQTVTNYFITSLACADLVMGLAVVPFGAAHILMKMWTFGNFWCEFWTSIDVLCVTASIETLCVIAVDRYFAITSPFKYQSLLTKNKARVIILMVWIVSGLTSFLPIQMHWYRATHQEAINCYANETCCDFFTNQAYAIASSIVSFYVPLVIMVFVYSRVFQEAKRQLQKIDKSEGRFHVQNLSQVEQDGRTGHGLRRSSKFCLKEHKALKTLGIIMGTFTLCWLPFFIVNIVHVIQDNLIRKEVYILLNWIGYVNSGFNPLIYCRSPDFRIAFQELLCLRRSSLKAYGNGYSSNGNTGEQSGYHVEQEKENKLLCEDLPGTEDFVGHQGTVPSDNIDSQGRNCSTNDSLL
Muscarinic acetylcholine receptor M1 (Homo sapiens), sequence (P11229 whole entry, looked up): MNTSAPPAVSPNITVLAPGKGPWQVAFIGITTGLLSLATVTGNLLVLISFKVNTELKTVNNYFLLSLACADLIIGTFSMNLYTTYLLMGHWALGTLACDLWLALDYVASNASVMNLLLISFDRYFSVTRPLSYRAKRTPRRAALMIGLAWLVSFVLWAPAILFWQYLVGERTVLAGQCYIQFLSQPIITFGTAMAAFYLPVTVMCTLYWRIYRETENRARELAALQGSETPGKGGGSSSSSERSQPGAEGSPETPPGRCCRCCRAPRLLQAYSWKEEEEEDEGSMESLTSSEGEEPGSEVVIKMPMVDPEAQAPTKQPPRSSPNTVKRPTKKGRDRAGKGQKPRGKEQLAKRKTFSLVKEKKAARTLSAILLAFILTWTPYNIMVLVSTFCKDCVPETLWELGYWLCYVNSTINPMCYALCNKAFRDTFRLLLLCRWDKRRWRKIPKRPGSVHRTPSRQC
Gonadotropin-releasing hormone receptor (Homo sapiens), sequence (P30968 whole entry, looked up): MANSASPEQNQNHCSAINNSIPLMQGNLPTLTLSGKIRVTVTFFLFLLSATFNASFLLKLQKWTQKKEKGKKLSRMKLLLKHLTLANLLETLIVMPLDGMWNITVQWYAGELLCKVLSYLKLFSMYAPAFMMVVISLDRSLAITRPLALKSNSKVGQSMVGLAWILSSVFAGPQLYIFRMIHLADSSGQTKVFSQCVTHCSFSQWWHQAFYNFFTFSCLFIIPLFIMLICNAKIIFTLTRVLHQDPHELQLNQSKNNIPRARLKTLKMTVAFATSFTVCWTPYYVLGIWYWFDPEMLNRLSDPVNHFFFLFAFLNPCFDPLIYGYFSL
D(2) dopamine receptor (Homo sapiens), sequence (P14416 whole entry, looked up): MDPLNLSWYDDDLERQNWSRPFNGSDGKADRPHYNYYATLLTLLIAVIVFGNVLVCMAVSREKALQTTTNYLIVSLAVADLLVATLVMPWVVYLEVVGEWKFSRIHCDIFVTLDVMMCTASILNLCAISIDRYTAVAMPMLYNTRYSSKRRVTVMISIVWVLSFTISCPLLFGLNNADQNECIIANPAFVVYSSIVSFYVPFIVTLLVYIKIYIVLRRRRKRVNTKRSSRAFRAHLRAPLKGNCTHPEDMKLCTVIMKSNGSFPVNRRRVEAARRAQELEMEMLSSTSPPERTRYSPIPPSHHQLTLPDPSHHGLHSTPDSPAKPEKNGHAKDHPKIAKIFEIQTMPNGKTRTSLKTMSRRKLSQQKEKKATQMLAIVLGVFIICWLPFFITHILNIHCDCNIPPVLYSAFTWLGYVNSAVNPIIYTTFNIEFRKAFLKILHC

SMILES	Potency [1]	Potency [2]	Potency [3]	Potency [4]	Potency [5]	Potency [6]	Potency [7]	Potency [8]	Potency [9]	Potency [10]	Potency [11]	Potency [12]	Potency [13]	Potency [14]	Potency [15]	Potency [16]	Potency [17]	Potency [18]	Potency [19]	Potency [20]
COc1cc(C(C)=O)ccc1OCCCN1CCC(c2noc3cc(F)ccc23)CC1	inactive	inactive	inactive	inactive	inactive	inactive	inactive	3.65 µM (active)	inactive	inactive	inactive	–	–	–	–	–	–	–	–	–
CC1CCCNC1 (stereo unspecified)	67.1 µM (active)	inactive	inactive	–	–	inactive	inactive	inactive	inactive	inactive	inactive	inactive	inactive	inactive	inactive	inactive	inactive	inactive	inactive	–
C[n+]1c2cc(N)ccc2cc2ccc(N)cc21 (tested in a mixture with another compound)	6.68 µM (active)	16.9 µM (active)	21.3 µM (active)	16.9 µM (active)	–	inactive	19 µM (active)	inactive	19 µM (active)	–	–	–	–	–	–	–	–	–	–	inactive
CC(=O)O[C@@]12CO[C@@H]1C[C@H](O)[C@@]1(C)C(=O)[C@H](O)C3=C(C)[C@@H](OC(=O)[C@H](O)[C@@H](NC(=O)OC(C)(C)C)c4ccccc4)C[C@@](O)([C@@H](OC(=O)c4ccccc4)[C@H]21)C3(C)C	inactive	inactive	inactive	–	–	–	–	–	–	–	inactive	–	–	–	–	–	–	–	inactive	–
N#Cc1ccccc1C#N	inactive	inactive	inactive	inactive	–	inactive	inactive	inactive	inactive	inactive	inactive	–	–	–	inactive	inactive	inactive	inactive	inactive	inactive
COc1cc(NC(C)CCCN)c2ncccc2c1 (stereo unspecified)	11.9 µM (active)	inactive	inactive	–	inactive	inactive	–	–	–	inactive	–	inactive	inactive	inactive	–	inactive	inactive	–	inactive	inactive
C=C1CC[C@H](O)CC1=C/C=C1\CCC[C@]2(C)[C@@H]([C@H](C)/C=C/[C@H](C)C(C)C)CC[C@@H]12	21.5 µM (active) and 61.1 µM (active)	inactive	inactive	–	inactive	–	–	–	–	–	inactive	inactive	–	–	–	–	–	inactive	inactive	inactive
COc1ccc(/C=C/C(=O)c2ccc(OC)cc2OC)cc1	29.8 µM (active)	inactive	inactive	inactive	–	inactive	inactive	inactive	–	–	inactive	–	–	–	inactive	–	inactive	–	inactive	–
C[C@@H](Oc1ccc(CNC(=O)c2cccnc2Oc2ccc3c(c2)OCO3)c(F)c1)C(=O)O	inactive	inactive	inactive	inactive	–	–	inactive	–	inactive	–	inactive	–	–	–	inactive	inactive	inactive	–	inactive	inactive
C#C[C@]1(O)CC[C@H]2[C@@H]3CCc4cc(OC5CCCC5)ccc4[C@H]3CC[C@@]21C	inactive	inactive	inactive	–	inactive	inactive	inactive	inactive	inactive	inactive	inactive	inactive	inactive	inactive	inactive	–	inactive	inactive	–	–
Cc1cc2nc3ccc(=[N+](C)C)cc-3sc2cc1N	2.37 µM (active)	inactive	inactive	inactive	–	–	inactive	inactive	inactive	inactive	–	–	–	–	–	inactive	–	–	–	11.2 µM (active)
NC(N)=NN=C(/C=C/c1ccc([N+](=O)[O-])o1)/C=C/c1ccc([N+](=O)[O-])o1	6.68 µM (active)	inactive	inactive	inactive	inactive	17.8 µM (active)	–	inactive	inactive	–	–	–	–	–	inactive	–	inactive	–	inactive	–
Cc1cc(O)ccc1O	24.6 µM (active)	inactive	inactive	–	inactive	inactive	–	inactive	inactive	–	–	inactive	inactive	–	inactive	–	inactive	–	–	–
CN(C/C=C/c1ccccc1)Cc1cccc2ccccc12	inactive	inactive	inactive	–	inactive	inactive	inactive	inactive	inactive	–	inactive	inactive	inactive	inactive	–	–	inactive	–	6.68 µM (active)	–
OCc1c[nH]c2ccccc12	61.1 µM (active)	inactive	inactive	–	inactive	–	–	inactive	0.0031 µM (active)	–	–	–	–	–	inactive	–	–	–	–	–
C#C[C@]1(OC(C)=O)CC[C@H]2[C@@H]3CCC4=C/C(=N/O)CC[C@@H]4[C@H]3CC[C@@]21CC	inactive	inactive	inactive	–	inactive	–	inactive	–	inactive	inactive	inactive	–	inactive	–	inactive	–	–	–	inactive	inactive
CC/C=C\C/C=C\C/C=C\CCCCCCCC(=O)OCC	70.1 µM (active)	inactive	inactive	inactive	inactive	–	inactive	inactive	inactive	–	inactive	–	–	–	inactive	–	inactive	inactive	inactive	–
CC1=NN(c2ccc(S(=O)(=O)O)cc2)C(=O)C1N=Nc1ccccc1 (stereo unspecified)	inactive	inactive	inactive	–	inactive	inactive	inactive	inactive	inactive	inactive	inactive	inactive	inactive	inactive	inactive	inactive	inactive	–	inactive	inactive
C[C@@H](C1=C(CCN(C)C)Cc2ccccc21)c1ccccn1	inactive	inactive	inactive	–	inactive	–	inactive	–	inactive	inactive	–	–	–	–	inactive	inactive	inactive	–	inactive	–
